Data: PubChem BioAssay (Tox21)
Inconclusive results are not listed. Activity calls are given as the source filed them. Unless noted, calls come from the whole dose curve; as a rule, active = well fitted curve in the direction sought with a large enough effect in the repeat runs; inconclusive = weak or mixed curves; inactive = no such curve, though single readings can be large; an effect the other way counts as inactive or inconclusive.

Key:
[1] = qHTS assay to identify small molecule antagonists of the estrogen related receptor (ERR) signaling pathway from Tox21 library - cell viability counter screen (AID 1224834); settings: ERR reporter cells viability, CellTiter-Fluor, 17.5 h; series mostly up to 92.4 µM; note: nearly all actives have a fitted effect of over 30% in size; note: potency is the fitted concentration of half-maximal effect
Procedure, shortened: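 ERR reporter cells, 2,000 per well, rested 6 h, then exposed to compound in DMSO for 17.5 hours at 37 C. Viability read as fluorescence after 30 min with CellTiter-Fluor.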

[2] = biological target: Luciferin 4-monooxygenase (Photinus pyralis) (UniProt P08659); assay: qHTS assay to identify small molecule inhibitors of firefly luciferase (AID 1224835); note: nearly all actives have a fitted effect of over 25% in size; note: potency is the fitted concentration of half-maximal effect; settings: purified P. pyralis luciferase, luminescence inhibition; series mostly up to 115 µM
Procedure, shortened: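 Biochemical qHTS: compounds run as interplate titrations against purified firefly enzyme, with D-luciferin and ATP each at its KM concentration. Light output recorded by CCD imaging.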

[3] = qHTS assay to identify small molecule agonists of the constitutive androstane receptor (CAR) signaling pathway - cell viability counter screen (AID 1224836); settings: HepG2-CYP2B6-hCAR viability, CellTiter-Fluor, 23 h, PK11195 added to every well; series mostly up to 92.4 µM; note: nearly all actives have a fitted effect of over 45% in size; note: potency is the fitted concentration of half-maximal effect
Procedure, shortened: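 Compound titrations (15 concentrations) went onto HepG2-CYP2B6-hCAR cells 4 h after seeding, alongside PK11195 at a final 0.75 uM; a 23 h, 37 C/5% CO2 incubation preceded CellTiter-Fluor viability measurement.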

[4] = qHTS assay to identify small molecule antagonists of the constitutive androstane receptor (CAR) signaling pathway - cell viability counter screen (AID 1224837); settings: HepG2-CYP2B6-hCAR viability, CellTiter-Fluor, 23 h, co-treated with 50 nM CITCO; series mostly up to 92.4 µM; note: nearly all actives have a fitted effect of over 45% in size; note: potency is the fitted concentration of half-maximal effect
Procedure, shortened: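 HepG2 cells stably carrying hCAR and CYP2B6-2.2kb reporter, stimulated with 50 nM CITCO and compounds at 15 concentrations for 23 h at 37 C. Viability measured by CellTiter-Fluor fluorescence.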

[5] = qHTS RealTime-Glo MT Cell Viability Assay in HEK293 cells - 32 hour (AID 1224868); settings: RealTime-Glo luminescence; series mostly up to 76.8 µM; note: nearly all actives have a fitted effect of over 50% in size; note: potency is the fitted concentration of half-maximal effect
Procedure, shortened: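 Reads taken at 0, 8, 16, 24, 32 and 40 h from the same wells. HEK293 cells (600/well) carried RealTime-Glo reagents from seeding, with compound added after a 5 h settle at 37 C.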

[6] = A CellTox Green Cytotoxicity Assay to monitor cytotoxicity in HepG2 cells - 24 hour (AID 1224878); settings: CellTox Green fluorescence; series mostly up to 76.8 µM; note: nearly all actives have a fitted effect of over 45% in size; note: potency is the fitted concentration of half-maximal effect
Procedure, shortened: (§1)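 HepG2 cells, 600/well, preincubated 5 h with CellTox Green dye, then exposed to Tox21 compounds in DMSO at 37 C for up to 40 h. Dead-cell DNA fluorescence read at the indicated time point.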

[7] = A CellTox Green Cytotoxicity Assay to monitor cytotoxicity in HepG2 cells - 32 hour (AID 1224883); settings: CellTox Green fluorescence; series mostly up to 76.8 µM; note: nearly all actives have a fitted effect of over 50% in size; note: potency is the fitted concentration of half-maximal effect
Procedure, shortened: as §1

[8] = qHTS assay to identify small molecule antagonists of the androgen receptor (AR) signaling pathway using the MDA cell line in the presence of 0.5 nM R1881 - cell viability counter screen (AID 1259242); settings: MDA-kb2 viability, CellTiter-Fluor protease fluorescence, 16 h; series mostly up to 92.4 µM; note: nearly all actives have a fitted effect of over 45% in size; note: potency is the fitted concentration of half-maximal effect
Procedure, shortened: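 MDA-kb2 cells (MMTV-luciferase, AR/GR responsive) were treated with compounds plus 0.5 nM R1881 (final) for 16 hr at 37C, 0% CO2. Viability was then read in the same wells as live-cell protease fluorescence (CellTiter-Fluor, 30 min).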

[9] = qHTS assay to identify small molecule agonists of the sonic hedgehog signaling (Shh) pathway - cell viability counter screen (AID 1259366); settings: NIH/3T3 Gli1-Luc viability, CellTiter-Fluor, 24 h; series mostly up to 92.4 µM; note: nearly all actives have a fitted effect of over 50% in size; note: potency is the fitted concentration of half-maximal effect
Procedure, shortened: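 Fluorescence from CellTiter-Fluor reports live cells in this counter screen. NIH/3T3-derived Gli1-Luc reporter cells receive test compounds for 24hr at 37C; reagent goes in at 23hr.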

[10] = biological target: Estrogen receptor (Homo sapiens) (UniProt P03372); assay: qHTS assay to identify small molecule agonists of the estrogen receptor alpha (ER-alpha) signaling pathway in the presence of an antagonist (AID 1259383; calls by dose curve; note: top concentration of the series differs between compounds; nearly all actives have a fitted effect of over 15% in size); settings: VM7Luc4E2 cells, ERE-luciferase, +ICI-182,780, 22 h; series mostly up to 92.4 µM
Procedure, shortened: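 VM7Luc4E2 cells express endogenous full-length ER-alpha with an ERE-luciferase reporter and were hormone-deprived for 5 days. Compounds at 15 concentrations were added with 10.0nM ICI-182,780 for 22hr at 37C. Luminescence was read with ONE-Glo.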

[11] = qHTS assay to identify small molecule antagonists of the TGF-beta/Smad signaling pathway - cell viability counter screen (AID 1346824); settings: SBE-bla HEK293T viability, CellTiter-Glo luminescence; series mostly up to 76.8 µM; note: nearly all actives have a fitted effect of over 50% in size
Procedure, shortened: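 SBE-bla HEK 293T cells, incubated overnight, then compound plus 0.25 ng/mL TGF-beta1 (stock added) for 5 hr at 37 C. Viability was read in the same wells by CellTiter-Glo luminescence after 30 min at room temperature.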

[12] = qHTS assay to identify small molecule agonists of the TGF-beta/Smad signaling pathway - cell viability counter screen (AID 1346829); settings: SBE-bla HEK293T viability, CellTiter-Glo luminescence, 5 h; series mostly up to 76.8 µM
Procedure, shortened: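 Same-well cytotoxicity: CellTiter-Glo added after the 2 hr room-temperature beta-lactamase substrate step, luminescence measured 30 min later; cells had 5 hr of compound at 37 C.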

[13] = biological target: Cytochrome P450 2C19 (Homo sapiens) (UniProt P33261); assay: Cytochrome P450 Family 2 Subfamily C Member 19 (CYP2C19) small molecule antagonists: luciferase reporter qHTS assay (AID 1671197); settings: P450-Glo CYP2C19 enzyme, luciferin luminescence, 1 h; series mostly up to 115 µM; note: nearly all actives have a fitted effect of over 65% in size; note: potency is the fitted concentration of half-maximal effect
Procedure, shortened: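 Quantitative high-throughput screen of the Tox21 library using CYP2C19 with proluciferin substrate. Reaction: NADPH regeneration, 37C, 1 h, after 10 min compound preincubation at room temperature. Readout: luminescence.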

[14] = biological target: Retinoic acid receptor RXR-alpha (Homo sapiens) (UniProt P19793); assay: qHTS assay to identify small molecule agonists of the RXR signaling pathway (AID 1159527; calls by dose curve; note: nearly all actives have a fitted effect of over 35% in size; note: potency is the fitted concentration of half-maximal effect); settings: HEK293T RXRa-UAS-bla, beta-lactamase ratio, 16 h; series mostly up to 76.8 µM
Procedure, shortened: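 Beta-lactamase reporter assay, agonist format. Engineered HEK 293T line, charcoal-stripped FBS at 2%, overnight (16 hr) exposure, fluorescence at 460 and 530 nm after 405 nm excitation.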

[15] = qHTS RealTime-Glo MT Cell Viability Assay in HepG2 cells - 24 hour (AID 1224867); settings: RealTime-Glo luminescence; series mostly up to 76.8 µM; note: nearly all actives have a fitted effect of over 50% in size; note: potency is the fitted concentration of half-maximal effect
Procedure, shortened: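 HepG2 suspension premixed with RealTime-Glo reagents is plated at 600 cells per well and left 5 h at 37 C/5% CO2. Compounds in DMSO then go in, and bioluminescence reflecting viable cell number is recorded over 40 h.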

[16] = A CellTox Green Cytotoxicity Assay to monitor cytotoxicity in HepG2 cells - 40 hour (AID 1224879); settings: CellTox Green fluorescence; series mostly up to 76.8 µM; note: nearly all actives have a fitted effect of over 40% in size; note: potency is the fitted concentration of half-maximal effect
Procedure, shortened: as §1

[17] = qHTS assay to identify small molecule antagonists of the sonic hedgehog signaling (Shh) pathway - cell viability counter screen (AID 1259367); settings: NIH/3T3 Gli1-Luc viability, CellTiter-Fluor, 24 h; series mostly up to 92.4 µM; note: nearly all actives have a fitted effect of over 55% in size; note: potency is the fitted concentration of half-maximal effect
Procedure, shortened: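 Seed 3T3 Gli1-Luc cells at 2,000 per well; incubate 4 hr; add compound in DMSO, then conditioned medium; incubate at 37C with 5% CO2; add CellTiter-Fluor after 23 hr; read fluorescence 1 hr later.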

[18] = biological target: Nuclear receptor subfamily 1 group I member 2 (Homo sapiens) (UniProt O75469); assay: Human pregnane X receptor (PXR) small molecule agonists, qHTS assay (AID 1346982); settings: PXR-Luc HepG2, CYP3A4 luciferase reporter, 24 h; series mostly up to 92.4 µM; note: nearly all actives have a fitted effect of over 35% in size; note: potency is the fitted concentration of half-maximal effect
Procedure, shortened: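 PXR-Luc HepG2 reporter cells (CYP3A4-driven luciferase) in 5% charcoal-stripped FBS medium, plated 5 h before compound addition, then treated 24 h at 37C. Luciferase read by ONE-Glo luminescence after 30 min at room temperature.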

[19] = biological target: Cytochrome P450 2C9 (Homo sapiens) (UniProt P11712); assay: Cytochrome P450 Family 2 Subfamily C Member 9 (CYP2C9) small molecule antagonists: luciferase reporter qHTS assay (AID 1671198); settings: P450-Glo CYP2C9 enzyme assay, luciferin luminescence; series mostly up to 115 µM; note: nearly all actives have a fitted effect of over 50% in size; note: potency is the fitted concentration of half-maximal effect
Procedure, shortened: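 P450-Glo proluciferin substrate with CYP2C9 enzyme; 10 min RT preincubation, then NADPH regeneration 1 h at 37C; luciferin detection reagent 20 min RT, luminescence in relative luminescence units.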

[20] = qHTS assay for small molecule agonists of the p53 signaling pathway (AID 651631; calls by dose curve; note: nearly all actives have a fitted effect of over 15% in size); settings: HCT-116 p53RE-bla reporter, beta-lactamase FRET ratio, 16 h; series mostly up to 73.3 µM
Procedure, shortened: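 Quantitative high-throughput format: 4,000 p53RE-bla HCT-116 cells/well, 5 h pre-incubation, 16 h compound exposure at 37 °C, 2 h room-temperature substrate step, fluorescence intensity measured.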
% is set by controls: 0 for no effect and ±100 for the full control effect.

Chain of Cytochrome P450 2C19 (Homo sapiens) (P33261 whole entry, looked up): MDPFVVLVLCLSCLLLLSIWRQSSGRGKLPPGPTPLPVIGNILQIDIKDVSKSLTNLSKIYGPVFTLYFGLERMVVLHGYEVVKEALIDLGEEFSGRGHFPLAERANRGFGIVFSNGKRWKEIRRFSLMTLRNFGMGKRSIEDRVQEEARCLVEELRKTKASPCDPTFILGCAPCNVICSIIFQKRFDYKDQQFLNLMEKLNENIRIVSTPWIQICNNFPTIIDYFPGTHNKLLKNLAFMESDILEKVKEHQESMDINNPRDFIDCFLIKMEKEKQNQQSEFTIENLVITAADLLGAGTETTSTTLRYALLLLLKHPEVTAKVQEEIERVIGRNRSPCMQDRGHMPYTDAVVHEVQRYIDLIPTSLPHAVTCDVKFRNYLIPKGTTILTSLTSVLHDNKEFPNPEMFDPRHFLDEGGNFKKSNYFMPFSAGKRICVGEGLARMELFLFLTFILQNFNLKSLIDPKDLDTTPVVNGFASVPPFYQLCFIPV
Chain of Cytochrome P450 2C9 (Homo sapiens) (P11712 whole entry, looked up): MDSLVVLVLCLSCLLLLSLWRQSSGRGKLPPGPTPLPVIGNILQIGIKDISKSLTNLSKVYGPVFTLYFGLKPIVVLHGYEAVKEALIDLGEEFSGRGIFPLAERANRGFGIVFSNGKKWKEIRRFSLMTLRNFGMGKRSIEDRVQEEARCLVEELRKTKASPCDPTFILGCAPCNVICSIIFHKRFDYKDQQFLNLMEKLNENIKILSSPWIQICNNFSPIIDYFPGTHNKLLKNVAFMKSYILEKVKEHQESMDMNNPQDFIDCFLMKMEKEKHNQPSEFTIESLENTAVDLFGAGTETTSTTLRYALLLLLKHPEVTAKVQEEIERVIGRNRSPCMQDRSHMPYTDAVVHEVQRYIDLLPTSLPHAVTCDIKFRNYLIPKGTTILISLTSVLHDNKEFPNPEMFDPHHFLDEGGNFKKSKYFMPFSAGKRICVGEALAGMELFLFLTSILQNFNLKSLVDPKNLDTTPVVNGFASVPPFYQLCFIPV
Chain of Retinoic acid receptor RXR-alpha (Homo sapiens) (P19793 whole entry, looked up): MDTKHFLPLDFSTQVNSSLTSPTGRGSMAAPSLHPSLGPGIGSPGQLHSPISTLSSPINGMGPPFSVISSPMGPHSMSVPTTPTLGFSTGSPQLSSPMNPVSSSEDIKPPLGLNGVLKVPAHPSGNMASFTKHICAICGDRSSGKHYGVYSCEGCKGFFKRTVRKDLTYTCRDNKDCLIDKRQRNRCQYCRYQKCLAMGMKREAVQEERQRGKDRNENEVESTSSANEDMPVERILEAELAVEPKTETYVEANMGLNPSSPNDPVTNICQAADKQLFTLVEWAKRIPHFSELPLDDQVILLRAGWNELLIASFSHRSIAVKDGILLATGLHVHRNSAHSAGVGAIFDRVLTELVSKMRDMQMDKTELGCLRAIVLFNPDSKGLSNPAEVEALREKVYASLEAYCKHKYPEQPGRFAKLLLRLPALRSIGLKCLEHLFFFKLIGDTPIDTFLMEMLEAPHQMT
Chain of Luciferin 4-monooxygenase (Photinus pyralis) (P08659 whole entry, looked up): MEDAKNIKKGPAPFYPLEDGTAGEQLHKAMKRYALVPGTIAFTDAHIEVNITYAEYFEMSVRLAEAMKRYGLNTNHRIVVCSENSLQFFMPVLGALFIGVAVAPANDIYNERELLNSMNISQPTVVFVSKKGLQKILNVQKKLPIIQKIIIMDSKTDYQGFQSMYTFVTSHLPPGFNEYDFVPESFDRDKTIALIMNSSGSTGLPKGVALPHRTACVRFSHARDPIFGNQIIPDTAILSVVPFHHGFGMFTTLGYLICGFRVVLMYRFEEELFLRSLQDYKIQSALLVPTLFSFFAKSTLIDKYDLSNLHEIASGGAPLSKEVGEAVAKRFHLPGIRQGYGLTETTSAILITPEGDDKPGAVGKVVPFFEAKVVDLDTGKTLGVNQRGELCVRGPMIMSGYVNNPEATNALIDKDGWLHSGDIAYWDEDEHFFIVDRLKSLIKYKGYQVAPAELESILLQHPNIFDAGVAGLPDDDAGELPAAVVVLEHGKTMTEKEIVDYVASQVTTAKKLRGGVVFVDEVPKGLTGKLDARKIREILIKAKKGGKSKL
Chain of Nuclear receptor subfamily 1 group I member 2 (Homo sapiens) (O75469 whole entry, looked up): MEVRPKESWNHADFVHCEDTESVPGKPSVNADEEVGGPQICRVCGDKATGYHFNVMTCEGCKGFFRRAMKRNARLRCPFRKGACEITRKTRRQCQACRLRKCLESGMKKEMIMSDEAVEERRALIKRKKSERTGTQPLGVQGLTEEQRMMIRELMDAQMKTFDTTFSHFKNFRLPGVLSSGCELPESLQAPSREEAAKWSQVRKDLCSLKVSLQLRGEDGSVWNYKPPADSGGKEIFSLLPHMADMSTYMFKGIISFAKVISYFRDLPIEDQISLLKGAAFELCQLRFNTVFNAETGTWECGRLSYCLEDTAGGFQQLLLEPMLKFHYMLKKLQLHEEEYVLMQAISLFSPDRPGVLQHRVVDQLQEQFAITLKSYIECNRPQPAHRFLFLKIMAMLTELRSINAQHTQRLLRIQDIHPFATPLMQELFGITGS
Chain of Estrogen receptor (Homo sapiens) (P03372 whole entry, looked up): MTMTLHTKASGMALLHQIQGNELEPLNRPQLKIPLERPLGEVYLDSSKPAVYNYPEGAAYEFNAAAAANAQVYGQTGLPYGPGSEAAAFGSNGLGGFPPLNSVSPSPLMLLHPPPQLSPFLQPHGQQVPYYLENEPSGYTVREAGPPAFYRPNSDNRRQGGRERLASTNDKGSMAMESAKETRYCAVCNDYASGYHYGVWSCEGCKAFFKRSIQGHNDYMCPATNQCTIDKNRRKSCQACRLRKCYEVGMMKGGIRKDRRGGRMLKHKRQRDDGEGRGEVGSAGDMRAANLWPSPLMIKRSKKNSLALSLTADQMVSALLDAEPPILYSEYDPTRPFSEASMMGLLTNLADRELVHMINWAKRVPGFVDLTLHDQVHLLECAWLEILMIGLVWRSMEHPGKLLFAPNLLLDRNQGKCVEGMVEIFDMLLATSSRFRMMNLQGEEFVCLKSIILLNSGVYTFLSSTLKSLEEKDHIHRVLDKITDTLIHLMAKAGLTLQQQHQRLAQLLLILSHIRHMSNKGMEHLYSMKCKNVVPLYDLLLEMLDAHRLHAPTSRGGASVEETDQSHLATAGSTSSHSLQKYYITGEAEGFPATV

O=C(c1ccccc1)C(Cl)Cl
inactive: Potency [2] | Potency [6] | Potency [7] | Potency [8] | outcome [10] | Potency [11] | outcome [12] | Potency [13]
active: Potency [1] 61.1 µM | Potency [3] 61.1 µM | Potency [4] 54.5 µM | Potency [5] 38.9 µM | Potency [9] 68.6 µM

O=[N+]([O-])c1cc(C(F)(F)F)ccc1Cl
inactive: Potency [14]

O=S(=O)(C(Cl)(Cl)Cl)C(Cl)(Cl)Cl
inactive: outcome [10] | Potency [18]
active: Potency [1] 48.6 µM | Potency [2] 20 µM | Potency [3] 54.5 µM | Potency [4] 30.6 µM | Potency [15] 38.9 µM | Potency [5] 9.77 µM | Potency [6] 27.5 µM | Potency [16] 19.5 µM | Potency [7] 24.5 µM | Potency [8] 54.5 µM | Potency [9] 9.69 µM | Potency [17] 54.5 µM | Potency [13] 25.2 µM | Potency [19] 11.2 µM

CC(C)(C)c1cc(C(C)(C)C)c(O)c(C(C)(C)C)c1
active: Potency [14] 15.5 µM

Cc1nnc2n1-c1sc(CCc3ccc(CC(C)C)cc3)cc1C(c1ccccc1Cl)=NC2C (configuration not stated)
inactive: Potency [2] | Potency [17] | outcome [10]
active: Potency [1] 26.6 µM | Potency [5] 9.52 µM | Potency [18] 4.22 µM | Potency [19] 27.5 µM

Nc1ccc([N+](=O)[O-])cc1
active: Potency [1] 15.4 µM | Potency [4] 30.6 µM | Potency [5] 38.9 µM | Potency [6] 43.6 µM | Potency [16] 43.6 µM | Potency [7] 43.6 µM | Potency [9] 30.6 µM | Potency [18] 61.1 µM | Potency [13] 3.56 µM | Potency [19] 25.2 µM
inactive: Potency [15] | Potency [11] | outcome [12]

COc1cc(OC)c(OC)cc1C=O
active: Potency [17] 47.1 µM | Potency [13] 38.7 µM
inactive: Potency [1] | Potency [2] | Potency [3] | Potency [4] | Potency [15] | Potency [5] | Potency [6] | Potency [16] | Potency [7] | Potency [8] | outcome [10] | Potency [11] | outcome [12] | Potency [18]

ClC1=C(Cl)C(Cl)(Cl)C(Cl)=C1Cl
inactive: Potency [14]

O=C1C(I)=CC(=C(c2cc(I)c(O)c(I)c2)c2ccccc2C(=O)O)C=C1I
active: Potency [18] 11.9 µM | Potency [13] 13.8 µM | Potency [19] 3.89 µM
inactive: Potency [14] | Potency [3] | Potency [4] | Potency [15] | Potency [5] | Potency [6] | Potency [16] | Potency [7] | Potency [8] | Potency [9] | Potency [17] | outcome [10] | Potency [11] | outcome [12]

CNC(=O)Oc1cc(C)c(SC)c(C)c1
inactive: Potency [14] | Potency [1] | Potency [3] | Potency [4] | Potency [15] | Potency [6] | Potency [16] | Potency [7] | Potency [8] | Potency [9] | Potency [17] | outcome [10] | Potency [11] | outcome [12]
active: Potency [18] 61.1 µM | Potency [13] 56.4 µM

O=C1OC(=O)c2c(Cl)c(Cl)c(Cl)c(Cl)c21
inactive: Potency [20] | Potency [14]

Cc1c(N)cccc1[N+](=O)[O-]
inactive: Potency [20] | Potency [14]

Brc1c2ccccc2c(Br)c2ccccc12
inactive: activation [14] 1.52% [at 6.98 µM]

OC(Cc1ccccc1Cl)(Cn1[nH]cnc1=S)C1(Cl)CC1 (configuration not stated)
inactive: Potency [3] | Potency [4] | Potency [15] | Potency [6] | Potency [16] | Potency [7] | Potency [8] | Potency [9] | Potency [17] | outcome [10] | outcome [12]
active: Potency [13] 1.26 µM | Potency [19] 0.894 µM

OCC(c1ccc(Cl)cc1)c1ccc(Cl)cc1
active: Potency [1] 48.6 µM | Potency [5] 34.7 µM | Potency [6] 38.9 µM | Potency [16] 38.9 µM | Potency [7] 38.9 µM | Potency [13] 0.0894 µM | Potency [19] 12.6 µM
inactive: Potency [14] | Potency [2] | Potency [8] | outcome [10] | Potency [11] | outcome [12]

c1ccc2c(c1)Sc1ccccc1N2CC1CN2CCC1CC2 (configuration not stated)
active: Potency [1] 29.8 µM | Potency [3] 29.8 µM | Potency [15] 21.3 µM | Potency [6] 23.9 µM | Potency [16] 19 µM | Potency [7] 21.3 µM | Potency [8] 29.8 µM | Potency [9] 11.9 µM | Potency [17] 11.9 µM
inactive: Potency [2] | Potency [11] | outcome [12] | Potency [19]

C[C@]12CC[C@@H](O)C[C@@H]1CC[C@@H]1[C@@H]2CC[C@]2(C)C(=O)CC[C@@H]12
inactive: Potency [3] | Potency [4] | Potency [15] | Potency [6] | Potency [16] | Potency [7] | Potency [8] | Potency [9] | Potency [17] | Potency [11] | outcome [12]
active: Potency [5] 24.5 µM
